The source of these data is paper PMC8384837, “Expanding the binding specificity for RNA recognition by a PUF domain”.

Holding throughout (assay): yeast three-hybrid, YBZ-1, SC-Leu-His + 0.5 mM 3-AT, 4 days
What all share (settings): tags: N-Gal4 AD-HA kept; label: inside an RPR1-promoter hybrid RNA with tandem MS2 sites; ssRNA

One assay concerns the target PUM1 PUF domain R7-QGR (Homo sapiens, UniProt Q14671 828-1176, S1079Q;N1080G;E1083R). In short, it runs like this:
(§1)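 Matching RNA elements and Pumilio-1 PUF domain libraries, randomized at the three base-contacting residues of every repeat, were co-expressed from a centromeric plasmid in strain YBZ-1 (LexA–MS2 coat fusion, HIS3 reporter). The repeat regions were PCR-amplified and Illumina-sequenced from cells grown four days on SC-Leu (input) or SC-Leu-His + 0.5 mM 3-AT (selection). The interaction score is the log change in variant frequency from input to selection. It is computed in log2, with a pseudocount of 1 for absent variants.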

Another assay has as its target PUM1 PUF domain R5-NPE (Homo sapiens, UniProt Q14671 828-1176, C1007N;R1008P;Q1011E). In outline:
as §1

Another assay addresses PUM1 PUF domain R1-KRG (Homo sapiens, UniProt Q14671 828-1176, S863K;Q867G). In short, it runs like this: as §1
The target in the next assay is PUM1 PUF domain R1-QRK (Homo sapiens, UniProt Q14671 828-1176, S863Q;Q867K). In outline: as §1
Sequence of PUM1 PUF domain R1-QRK (Q14671 828-1176 S863Q/Q867K): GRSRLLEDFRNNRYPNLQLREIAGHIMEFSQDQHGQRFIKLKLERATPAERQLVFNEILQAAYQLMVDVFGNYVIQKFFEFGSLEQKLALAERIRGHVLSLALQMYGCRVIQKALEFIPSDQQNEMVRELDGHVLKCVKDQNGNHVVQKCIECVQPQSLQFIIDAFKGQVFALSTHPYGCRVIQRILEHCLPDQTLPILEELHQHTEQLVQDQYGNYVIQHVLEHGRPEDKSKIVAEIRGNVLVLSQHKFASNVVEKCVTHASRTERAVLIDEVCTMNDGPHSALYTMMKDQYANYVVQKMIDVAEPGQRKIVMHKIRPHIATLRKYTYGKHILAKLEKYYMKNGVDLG
The target in the next assay is PUM1 PUF domain R1-RNR (Homo sapiens, UniProt Q14671 828-1176, S863R;R864N;Q867R). In outline: as §1
Sequence of PUM1 PUF domain R1-RNR (Q14671 828-1176 S863R/R864N/Q867R): as the sequence (Q14671 828-1176 S863Q/Q867K) above, with Q36R, R37N, K40R counted along it
In the next assay the target is PUM1 PUF domain R3-CRS (Homo sapiens, UniProt Q14671 828-1176, Q939S). In short, it runs like this:
as §1

The target in another assay is PUM1 PUF domain R3-YPR (Homo sapiens, UniProt Q14671 828-1176, C935Y;R936P;Q939R). In short, it runs like this: as §1
Sequence of PUM1 PUF domain R3-YPR (Q14671 828-1176 C935Y/R936P/Q939R): as the sequence (Q14671 828-1176 S863Q/Q867K) above, with Q36S, K40Q, C108Y, R109P, Q112R counted along it
The target of a further assay is PUM1 PUF domain R5-GQK (Homo sapiens, UniProt Q14671 828-1176, C1007G;R1008Q;Q1011K). In short, it runs like this: as §1
Sequence of PUM1 PUF domain R5-GQK (Q14671 828-1176 C1007G/R1008Q/Q1011K): as the sequence (Q14671 828-1176 S863Q/Q867K) above, with Q36S, K40Q, C180G, R181Q, Q184K counted along it
The target of a further assay is PUM1 PUF domain R5-RNP (Homo sapiens, UniProt Q14671 828-1176, C1007R;R1008N;Q1011P). In outline: as §1
Sequence of PUM1 PUF domain R5-RNP (Q14671 828-1176 C1007R/R1008N/Q1011P): as the sequence (Q14671 828-1176 S863Q/Q867K) above, with Q36S, K40Q, C180R, R181N, Q184P counted along it
A further assay has as its target PUM1 PUF domain R5-KPM (Homo sapiens, UniProt Q14671 828-1176, C1007K;R1008P;Q1011M). In short, it runs like this:
as §1

The next assay concerns the target PUM1 PUF domain R5-NLS (Homo sapiens, UniProt Q14671 828-1176, C1007N;R1008L;Q1011S). In outline:
as §1

The target of the next assay is PUM1 PUF domain R4-ARV (Homo sapiens, UniProt Q14671 828-1176, N971A;H972R;Q975V). In short, it runs like this: as §1
Sequence of PUM1 PUF domain R4-ARV (Q14671 828-1176 N971A/H972R/Q975V): as the sequence (Q14671 828-1176 S863Q/Q867K) above, with Q36S, K40Q, N144A, H145R, Q148V counted along it
A further assay addresses PUM1 PUF domain R4-DHM (Homo sapiens, UniProt Q14671 828-1176, N971D;Q975M). In short, it runs like this:
as §1

The next assay deals with PUM1 PUF domain R3-GCF (Homo sapiens, UniProt Q14671 828-1176, C935G;R936C;Q939F). In outline:
as §1

A further assay has as its target PUM1 PUF domain R3-TGQ (Homo sapiens, UniProt Q14671 828-1176, C935T;R936G). In outline:
as §1

The next assay concerns the target PUM1 PUF domain R8-AWR (Homo sapiens, UniProt Q14671 828-1176, N1122A;Y1123W;Q1126R). In outline: as §1
The next assay deals with PUM1 PUF domain R3-EWT (Homo sapiens, UniProt Q14671 828-1176, C935E;R936W;Q939T). In short, it runs like this:
as §1

The target in the next assay is PUM1 PUF domain R3-PHE (Homo sapiens, UniProt Q14671 828-1176, C935P;R936H;Q939E). In short, it runs like this:
as §1

The target of another assay is PUM1 PUF domain R5-ELW (Homo sapiens, UniProt Q14671 828-1176, C1007E;R1008L;Q1011W). In short, it runs like this:
as §1

The next assay has as its target PUM1 PUF domain R2-LLL (Homo sapiens, UniProt Q14671 828-1176, N899L;Y900L;Q903L). In outline:
as §1

Sequence of PUM1 PUF domain R3-CRS (Q14671 828-1176 Q939S): as the sequence (Q14671 828-1176 S863Q/Q867K) above, with Q36S, K40Q, Q112S counted along it
Sequence of PUM1 PUF domain R8-AWR (Q14671 828-1176 N1122A/Y1123W/Q1126R): as the sequence (Q14671 828-1176 S863Q/Q867K) above, with Q36S, K40Q, N295A, Y296W, Q299R counted along it
Sequence of PUM1 PUF domain R3-EWT (Q14671 828-1176 C935E/R936W/Q939T): as the sequence (Q14671 828-1176 S863Q/Q867K) above, with Q36S, K40Q, C108E, R109W, Q112T counted along it
Sequence of PUM1 PUF domain R1-KRG (Q14671 828-1176 S863K/Q867G): as the sequence (Q14671 828-1176 S863Q/Q867K) above, with Q36K, K40G counted along it
Sequence of PUM1 PUF domain R5-NPE (Q14671 828-1176 C1007N/R1008P/Q1011E): as the sequence (Q14671 828-1176 S863Q/Q867K) above, with Q36S, K40Q, C180N, R181P, Q184E counted along it
Sequence of PUM1 PUF domain R3-TGQ (Q14671 828-1176 C935T/R936G): as the sequence (Q14671 828-1176 S863Q/Q867K) above, with Q36S, K40Q, C108T, R109G counted along it
Sequence of PUM1 PUF domain R2-LLL (Q14671 828-1176 N899L/Y900L/Q903L): as the sequence (Q14671 828-1176 S863Q/Q867K) above, with Q36S, K40Q, N72L, Y73L, Q76L counted along it
Sequence of PUM1 PUF domain R5-ELW (Q14671 828-1176 C1007E/R1008L/Q1011W): as the sequence (Q14671 828-1176 S863Q/Q867K) above, with Q36S, K40Q, C180E, R181L, Q184W counted along it
Sequence of PUM1 PUF domain R3-GCF (Q14671 828-1176 C935G/R936C/Q939F): as the sequence (Q14671 828-1176 S863Q/Q867K) above, with Q36S, K40Q, C108G, R109C, Q112F counted along it
Sequence of PUM1 PUF domain R5-NLS (Q14671 828-1176 C1007N/R1008L/Q1011S): as the sequence (Q14671 828-1176 S863Q/Q867K) above, with Q36S, K40Q, C180N, R181L, Q184S counted along it
Sequence of PUM1 PUF domain R3-PHE (Q14671 828-1176 C935P/R936H/Q939E): as the sequence (Q14671 828-1176 S863Q/Q867K) above, with Q36S, K40Q, C108P, R109H, Q112E counted along it
Sequence of PUM1 PUF domain R7-QGR (Q14671 828-1176 S1079Q/N1080G/E1083R): as the sequence (Q14671 828-1176 S863Q/Q867K) above, with Q36S, K40Q, S252Q, N253G, E256R counted along it
Sequence of PUM1 PUF domain R4-DHM (Q14671 828-1176 N971D/Q975M): as the sequence (Q14671 828-1176 S863Q/Q867K) above, with Q36S, K40Q, N144D, Q148M counted along it
Sequence of PUM1 PUF domain R5-KPM (Q14671 828-1176 C1007K/R1008P/Q1011M): as the sequence (Q14671 828-1176 S863Q/Q867K) above, with Q36S, K40Q, C180K, R181P, Q184M counted along it

In the case of “GGCUAGAACUAGUGGAUCCCCCGGCGCCCGGCGGCUCGAGCCCGGGUAAGUUUAAAUAGUCUGCAUGCCGCCGGGCGCCAUGCCUGCAGGUCGACUCUAGAAAACAUG”, the binding signal with PUM1 PUF domain R7-QGR was 2.75 log2 enrichment (interaction score).
In the case of “GGCUAGAACUAGUGGAUCCCCCGGCGCCCGGCGGCUCGAGCCCGGGUAAGUGUGAAUAGUCUGCAUGCCGCCGGGCGCCAUGCCUGCAGGUCGACUCUAGAAAACAUG”, the binding signal with PUM1 PUF domain R5-NPE was 4.36 log2 enrichment (interaction score).
Take “GGCUAGAACUAGUGGAUCCCCCGGCGCCCGGCGGCUCGAGCCCGGGUAAGUGUAAAUCGUCUGCAUGCCGCCGGGCGCCAUGCCUGCAGGUCGACUCUAGAAAACAUG”: the binding signal in the assay with PUM1 PUF domain R1-KRG is 2.86 log2 enrichment (interaction score); with PUM1 PUF domain R1-QRK, 4.66 log2 enrichment (interaction score); with PUM1 PUF domain R1-RNR it was 4.17 log2 enrichment (interaction score).
For the sequence “GGCUAGAACUAGUGGAUCCCCCGGCGCCCGGCGGCUCGAGCCCGGGUAAGUGUAAUUAGUCUGCAUGCCGCCGGGCGCCAUGCCUGCAGGUCGACUCUAGAAAACAUG”, the binding signal with PUM1 PUF domain R3-CRS is 0.43 log2 enrichment (interaction score); in the assay with PUM1 PUF domain R3-YPR, 0.67 log2 enrichment (interaction score).
For “GGCUAGAACUAGUGGAUCCCCCGGCGCCCGGCGGCUCGAGCCCGGGUAAGUGUCAAUAGUCUGCAUGCCGCCGGGCGCCAUGCCUGCAGGUCGACUCUAGAAAACAUG”, in the assay with PUM1 PUF domain R5-GQK, the binding signal is 2.24 log2 enrichment (interaction score).
Regarding “GGCUAGAACUAGUGGAUCCCCCGGCGCCCGGCGGCUCGAGCCCGGGUAAGUGUUAAUAGUCUGCAUGCCGCCGGGCGCCAUGCCUGCAGGUCGACUCUAGAAAACAUG”, the binding signal with PUM1 PUF domain R5-RNP is 2.93 log2 enrichment (interaction score); with PUM1 PUF domain R5-KPM, 3.06 log2 enrichment (interaction score); with PUM1 PUF domain R5-NLS it was 6.48 log2 enrichment (interaction score).
For “GGCUAGAACUAGUGGAUCCCCCGGCGCCCGGCGGCUCGAGCCCGGGUAAGUGUACAUAGUCUGCAUGCCGCCGGGCGCCAUGCCUGCAGGUCGACUCUAGAAAACAUG”, the binding signal with PUM1 PUF domain R4-ARV was 0.8 log2 enrichment (interaction score).
Turning to “GGCUAGAACUAGUGGAUCCCCCGGCGCCCGGCGGCUCGAGCCCGGGUAAGUGUAAAUUGUCUGCAUGCCGCCGGGCGCCAUGCCUGCAGGUCGACUCUAGAAAACAUG”, the binding signal was 1.23 log2 enrichment (interaction score) in the assay with PUM1 PUF domain R1-KRG and 4.23 log2 enrichment (interaction score) in the assay with PUM1 PUF domain R1-RNR.
As to “GGCUAGAACUAGUGGAUCCCCCGGCGCCCGGCGGCUCGAGCCCGGGUAAGUGUAAAUAGUCUGCAUGCCGCCGGGCGCCAUGCCUGCAGGUCGACUCUAGAAAACAUG”, the binding signal with PUM1 PUF domain R3-CRS was 3.28 log2 enrichment (interaction score); with PUM1 PUF domain R4-DHM, 5.71 log2 enrichment (interaction score); with PUM1 PUF domain R3-GCF, 3.59 log2 enrichment (interaction score); with PUM1 PUF domain R3-TGQ, 4.55 log2 enrichment (interaction score); with PUM1 PUF domain R8-AWR, 4.49 log2 enrichment (interaction score); with PUM1 PUF domain R3-EWT it was 4.31 log2 enrichment (interaction score). In addition, the binding signal in the assay with PUM1 PUF domain R4-ARV is 4.56 log2 enrichment (interaction score); with PUM1 PUF domain R3-PHE, 4.47 log2 enrichment (interaction score); in the assay with PUM1 PUF domain R5-GQK, 2.37 log2 enrichment (interaction score); with PUM1 PUF domain R5-ELW, 2.28 log2 enrichment (interaction score).
With “GGCUAGAACUAGUGGAUCCCCCGGCGCCCGGCGGCUCGAGCCCGGGUAAGCGUAAAUAGUCUGCAUGCCGCCGGGCGCCAUGCCUGCAGGUCGACUCUAGAAAACAUG”, the binding signal in the assay with PUM1 PUF domain R8-AWR was 4.57 log2 enrichment (interaction score).
“GGCUAGAACUAGUGGAUCCCCCGGCGCCCGGCGGCUCGAGCCCGGGUAAGUGUAAGUAGUCUGCAUGCCGCCGGGCGCCAUGCCUGCAGGUCGACUCUAGAAAACAUG”: the values for the binding signal with PUM1 PUF domain R3-CRS, with PUM1 PUF domain R3-YPR and with PUM1 PUF domain R3-EWT were 2.6 log2 enrichment (interaction score), 3.45 log2 enrichment (interaction score) and 4.76 log2 enrichment (interaction score), respectively.
For “GGCUAGAACUAGUGGAUCCCCCGGCGCCCGGCGGCUCGAGCCCGGGUAAGUGUAAAGAGUCUGCAUGCCGCCGGGCGCCAUGCCUGCAGGUCGACUCUAGAAAACAUG”, the binding signal with PUM1 PUF domain R2-LLL was 3.06 log2 enrichment (interaction score).
